# Unmarked numbers belong to inactive results. No rule for the calls is given here.
# Test system: HIV-1 nucleocapsid protein NCp7 (binding to TG oligonucleotide)
# Assay: HIV Nucleocapsid (AID 346);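 also: potency is for inhibitors that block NC binding and lower polarization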
# Details: HIV-1 NC / fluorescein-TGTGTGTG probe, fluorescence polarization
# Procedure, shortened: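 Inhibition of nucleocapsid binding to single-stranded 5'-TGTGTGTG probe (10 nM) was measured by fluorescence polarization after 1 hr at room temperature with 100 nM protein under high-salt, zinc-containing, reducing conditions.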
# Potency is read from the fitted curve at half-maximal effect.
row,Structure (SMILES),Potency [µM]
1,Cc1ccccc1-c1cc(N(C)C)ncn1,> 20
2,c1cncc(-c2nc(NCCN3CCOCC3)c3ccccc3n2)c1,> 20
3,COc1ncc2ncc(=O)n(CCc3ccccc3)c2n1,> 20
4,COc1ccccc1CNc1ccnc(-c2ccc(C(=O)N(C)C)cc2)n1,> 20
5,c1ccc2c(-n3ccnc3)nc(-c3ccoc3)nc2c1,> 20
6,COC(=O)N1CCC2(CCCN(C(=O)Nc3ccccc3)C2)CC1,> 20
7,CN1CCN(c2ncnc3ccc(-c4cccnc4)cc23)CC1,> 20
8,O=C(c1ccncc1)N1CCC2(CC1)CN(c1ccc(-c3ccccc3)cc1)C2,> 20
9,CN(C)C(=O)c1ccc(-c2nccc(NCc3cccnc3)n2)cc1,> 20
10,CN(Cc1ccco1)c1ncncc1-c1cccc(NS(C)(=O)=O)c1,> 20
11,Cc1cnc(CNc2ncncc2-c2ccccc2Cl)cn1,> 20
12,Cc1cnc(CNc2ccnc(-c3ccccc3C(F)(F)F)n2)cn1,> 20
13,CN(C)c1ncc2nc(CCc3ccccc3)c(=O)n(CCc3ccccc3)c2n1,> 20
14,COc1ccc(C(=O)N2CCC3(CCN(Cc4ccc(C#N)cc4)CC3)CC2)cc1,> 20
15,COc1ccc2[nH]cc(CCNc3ncnc4ccc(-c5ccc6c(c5)OCO6)cc34)c2c1,> 20
16,COc1ccc2[nH]cc(CCNc3nc(-c4cccnc4)nc4ccccc34)c2c1,> 20
17,CN1CCN(c2ncc3nc(-c4ccccc4)c(=O)n(-c4ccccc4)c3n2)CC1,> 20
18,Cc1nc2cnc(N3CCOCC3)nc2n(C2CC2)c1=O,> 20
19,CN1CCN(c2ncc3ncc(=O)n(C4CC4)c3n2)CC1,> 20
20,FC(F)(F)c1ccccc1-c1nc(NCCN2CCOCC2)c2ccccc2n1,> 20

row,Structure (SMILES),Potency [µM]
1,O=C(c1cccc(F)c1)N1CCC2(CCCN(Cc3ccccc3)C2)CC1,> 20
2,CC(=O)N1CCC[C@@]2(CCN(C(=O)Nc3ccccc3)C2)C1,> 20
3,COc1ccccc1-c1ccc2ncnc(NCc3cnc(C)cn3)c2c1,> 20
4,COc1ccc(C(=O)N2CCC3(CC2)CN(c2cccc(-c4ccccc4)c2)C3)cc1,> 20
5,CC(=O)N1CCC2(CC1)CCN(C(=O)Nc1cccc(F)c1)CC2,> 20
6,COc1ccccc1-c1cc(Nc2ccn[nH]2)ncn1,> 20
7,COCCn1c(=O)c(C)nc2cnc(Nc3cccc(OC)c3)nc21,> 20
8,O=C(c1csnn1)N1CCC2(CCN(Cc3nccs3)CC2)CC1,> 20
9,COCC(=O)N1CCC2(CCCN(c3ccccc3)C2)CC1,> 20
10,O=c1cnc2cnc(N3CCOCC3)nc2n1Cc1ccc(F)cc1,20.6
11,COc1ccc(Oc2ncc3nc(C)c(=O)n(CCC#N)c3n2)cc1,> 20
12,CS(=O)(=O)N1CCC2(CC1)CN(C(c1ccccc1)c1ccccc1)C2,> 20
13,CNc1ncnc2ccc(-c3ccc4c(c3)OCO4)cc12,> 20
14,O=C(Nc1cccc(F)c1)N1CCC2(CC1)CCN(C(=O)c1cccc(F)c1)CC2,> 20
15,Cn1c(=O)c(-c2cccs2)nc2cnc(OCc3ccccc3)nc21,> 20
16,Cn1cc(-c2nc3cncnc3n(CCN)c2=O)c2ccccc21,> 20
17,CNc1nc(-c2ccc(N(C)C)cc2)nc2ccccc12,> 20
18,COc1ccc2[nH]cc(CCNc3ccnc(-c4ccc(C(=O)N(C)C)cc4)n3)c2c1,> 20
19,COc1ccc(CNc2ncncc2-c2cccnc2)c(OC)c1,> 20
20,N#Cc1cccc(NC(=O)N2CCC3(CC2)CCN(C(=O)c2cnccn2)CC3)c1,> 20
